Sampled rows, rich in hits. Any-hit rate of the full collection: about 0.84%.
Redox H2O2 prof: compounds producing H2O2 with reducing agent – biochemical, NIH compound library profiling, artefact control for MLSCN library redox annotation, primary screen; DTT-dependent redox cycling H2O2, phenol red/HRP absorbance; 100% = 100 µM peroxide control, 0% = buffer; activation, % at 10 µM; 0.03% of 200,000 active;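 active = activation of at least 50% relative to the plate's high and low controls in the primary single-dose screen; inactive = activation below 50%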;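 also: compound incubated with DTT at 0.8 mM final as the reducing agent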
p97 inhibitor: blocks human p97 ATPase activity; P55072; recombinant p97 ATPase, Kinase-Glo ATP luminescence, 3 h; inhibition, % at 8 µM; 0.42% of 220,000 active; AID 1481; in the data active = inhibition above about 15%;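 also: 0% = DMSO vehicle and 100% = wells lacking enzyme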
Target sequence (P55072 whole entry, looked up): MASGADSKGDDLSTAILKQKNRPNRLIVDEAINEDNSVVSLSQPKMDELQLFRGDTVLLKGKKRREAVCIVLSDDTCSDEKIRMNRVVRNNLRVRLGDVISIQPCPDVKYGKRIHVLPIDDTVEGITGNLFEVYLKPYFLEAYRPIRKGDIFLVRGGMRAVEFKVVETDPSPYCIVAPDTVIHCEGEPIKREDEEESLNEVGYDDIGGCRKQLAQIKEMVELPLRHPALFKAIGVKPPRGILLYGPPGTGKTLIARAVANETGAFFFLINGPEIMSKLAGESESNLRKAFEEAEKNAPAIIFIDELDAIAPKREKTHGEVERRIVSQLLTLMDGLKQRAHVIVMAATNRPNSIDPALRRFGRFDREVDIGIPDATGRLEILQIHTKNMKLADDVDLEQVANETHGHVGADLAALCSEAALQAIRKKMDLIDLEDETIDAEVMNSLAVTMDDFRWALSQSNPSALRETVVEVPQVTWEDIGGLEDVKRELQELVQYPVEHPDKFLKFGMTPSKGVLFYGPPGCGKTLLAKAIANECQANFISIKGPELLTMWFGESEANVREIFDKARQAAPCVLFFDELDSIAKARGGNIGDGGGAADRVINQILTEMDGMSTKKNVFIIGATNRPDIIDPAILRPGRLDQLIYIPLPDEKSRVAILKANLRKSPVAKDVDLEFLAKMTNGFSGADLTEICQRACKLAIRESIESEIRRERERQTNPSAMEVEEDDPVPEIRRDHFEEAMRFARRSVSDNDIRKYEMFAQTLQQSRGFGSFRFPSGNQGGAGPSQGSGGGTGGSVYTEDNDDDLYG
S1P3 antagonist: S1P3 (human) receptor antagonism. Q99500. 0.27% of 170,000 active. CHO S1P3 NFAT-BLA reporter, FRET fluorescence, antagonist mode. inhibition, % at 4.98 µM;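 active = inhibition above the plate cutoff, the mean inhibition of test wells on that plate plus 3 SD, cut at about 28% in these data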;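 also: cells challenged with S1P at its EC80 of 0.8 µM; blue over green emission ratio from cleaved BLA substrate after 4 h stimulation; 0% = S1P-stimulated wells and 100% = unstimulated DMSO-only wells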
TbHK1 inh: T. brucei hexokinase 1 inhibition; recombinant TbHK1, G6PDH-coupled NADH A340; inhibition, % at 10 µM; 0.11% of 220,000 active; AID 1430;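 active = inhibition of 50% or more in the single-dose primary screen; inactive = inhibition below 50%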
G6PDH counter: counter-screen for G6PDH assay hits: L. mesenteroides G6PDH inhibition; Purified L. mesenteroides G6PDH, diaphorase/resazurin coupled fluorescence, 45 min; inhibition, % at 5 µM; 0.12% of 200,000 active; in the data active = inhibition above about 50%
DTT redox conf: redox cycling H2O2 generation, confirmed. AID 1234. DTT-dependent redox cycling H2O2, phenol red-HRP absorbance. EC50, µM. 40% of 60 active. shares compounds with Redox H2O2 prof;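 active = EC50 under a set limit for hydrogen peroxide production with the reducing agent DTT present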
p97 confirm: confirmation of human p97 ATPase inhibitors; 44% of 760 active; AID 1517; recombinant p97 ATPase, Kinase-Glo ATP luminescence; shares compounds with p97 inhibitor; inhibition, % at 8 µM;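 active = percent inhibition of p97 ATPase above a set limit, the primary screen's mean plus 3 SD, cut at about 15% in these data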;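 also: 0% = DMSO wells and 100% = wells lacking p97 protein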
Numbers without * were called inactive; / = no result shown.

SMILES	Redox H2O2 prof	p97 inhibitor	S1P3 antagonist	TbHK1 inh	G6PDH counter	DTT redox conf	others
CC(=O)C(C(C)=O)C1(O)C(=O)c2ccccc2C1=O	88*	7	-18	4	6	>50
CCC(=O)Oc1ccc2c(=O)c(-c3ccc4ccccc4n3)c(CC)oc2c1C	0	4	-26	2	-13	/
CCOC(=O)c1c(NC(N)=O)sc(C)c1C	3	0	1	1	-16	/
O=C1C(=O)c2ccc(-c3ccccc3)cc2-c2ccccc21	315*	13	/	-7	54*	0.91*
CC1(C)CC(=O)C=C(N2CCNCC2)C1	73*	4	-28	4	4	>50
COc1ccc(-c2ncncc2-c2csc(C)n2)c(O)c1OC	0	7	/	-13	0	/
CCOC(=O)N1CCN(c2cc(NCCC(=O)O)c3c4c(onc24)-c2ccccc2C3=O)CC1	141*	5	-8	5	-6	>50
O=C(O)c1ccc(NC2=C/C(=N/S(=O)(=O)c3ccccc3)c3ccccc3C2=O)cc1	149*	18*	18	-13	41	2.7*	p97 confirm=23*
Cc1oc2c(c1C(=O)c1ccccc1)C(=O)C(=O)c1ccccc1-2	374*	31*	/	13	60*	>50	p97 confirm=29*
O=C(NN=C1CCCC1)c1n[nH]c2c1CCCC2	68*	-5	-20	6	4	>50
CCOC(=O)c1sc(=NC(=O)CCSc2ccccc2)n(C)c1C	0	4	-17	-11	-2	/
Cc1ccc(NC2=C/C(=N\S(=O)(=O)c3cccs3)c3ccccc3C2=O)c(C)c1	323*	9	/	3	52*	18*
CCOCCCNC(=O)C(NC(=O)c1ccc(NC(C)=O)cc1)c1ccc(C)cc1 (configuration not stated)	0	-2	-23	-4	15	/
Cc1cc(C)c(S(=O)(=O)Nc2cc(SCC(=O)O)c(O)c3ccccc23)cc1C	120*	7	-8	1	35	>50
CCC(CC)C(=O)Nc1ccc([N+](=O)[O-])cn1	-1	0	4	-10	10	/
Cc1cc2cccc(C)c2nc1SCC(=O)NNC(=O)c1ccco1	0	3	-3	-16	-4	/
COc1cccc(Oc2cncnc2-c2ccc(OC)cc2O)c1	60*	-5	9	29	3	>50
COC(=O)c1ccc(-c2ccc(C(c3c(C)[nH][nH]c3=O)c3c(C)[nH][nH]c3=O)o2)cc1	0	11	-26	-11	24	/
CCOc1ccc(NC(=S)Nc2ccc3nsnc3c2)cc1	127*	33*	-9	19	54*	>50	p97 confirm=30*
O=C1C=C(NCCN2CCOCC2)C(=O)c2cnccc21	176*	13	-10	-3	60*	>50
CCCC(=O)C1=C(O)C(C(=O)OC)C(C)(C)CC1=Nc1ccc(N)cc1 (configuration not stated)	-5	-6	/	-13	3	/
N#Cc1c(/N=C/c2cccs2)sc2c1CCC2	3	4	37	-1	-7	/
CCCCn1c(SCC(=O)N2CCOCC2)nnc1-c1ccoc1C	3	-2	/	3	3	/
O=C(O)CCCNc1cc(N2CCC3(CC2)OCCO3)c2noc3c2c1C(=O)c1ccccc1-3	-3	2	3	2	39	/
COC(=O)C1CCN(Cc2ccc(OCCCN3CCN(c4ccc([N+](=O)[O-])cc4)CC3)cc2)CC1	-1	-4	9	-9	13	/
Oc1ccc(-c2onc(C(F)(F)F)c2-c2cscn2)c(O)c1	430*	-7	-6	-5	-2	>50
CC(=O)N(/N=C1\Sc2ccccc2C1=O)c1ccccc1C	381*	18*	/	-4	4	19*	p97 confirm=25*

Screening data (PubChem BioAssay)
